LDHA inh – qHTS assay for inhibitors of human lactate dehydrogenase; L-lactate dehydrogenase A chain (Homo sapiens), P00338; purified LDHA, NADH/diaphorase-resazurin fluorescence; stronger effect = lower value; activity change, % (values are at about 110 or 230 µM); 480,000 compounds, 0.15% hits; in the data active means activity change below about -30%; inconclusive means mostly about -25% to -30%
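Remaining NADH was detected by diaphorase (0.133 mg/mL) converting 37 µM resazurin to fluorescent resorufin, read at 0 and 20 minutes. The preceding 5-minute room-temperature reaction used 2 nM LDHA, 0.2 mM sodium pyruvate and 0.06 mM NADH at pH 7.4.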
12-LOX inh – Primary qHTS assay for inhibitors of human arachidonate 12S-lipoxygenase (ALOX12): Round 2; Potency, µM (highest dose often 108 µM), hits mostly inhibitors; 580,000 compounds, 1.1% hits; purified 12hLO, xylenol orange hydroperoxide absorbance; Polyunsaturated fatty acid lipoxygenase ALOX12 (Homo sapiens), P18054
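Purified human 12hLO (150 nM final) in 25 mM Hepes, 0.01% Triton X-100, pH 7.0 was preincubated 15 min at room temperature with compound. Then 40 uM arachidonic acid was added, 30 min. Hydroperoxide was read by Fe-XO absorbance ratio 573/405 nm.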
Nrf2 inh – Nrf2 qHTS screen for inhibitors; A549 ARE-Fluc reporter, luciferase luminescence, 18-24 h; Potency, µM (doses to about 46 µM), hits mostly inhibitors; 360,000 compounds, 2.1% hits; AID 504444, 2011; further: nearly all actives have a fitted effect of over 60% in size
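A549 ARE_Fluc cells (5000/well, 5% FBS OPTI-MEM) pre-incubated 2 h, then treated with compounds 18-24 h at 37C/5% CO2 in concentration-response. CellTiter-Fluor viability read first; BugLite luciferase luminescence after 15 min at room temperature gives Nrf2 activity.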
IDH1 R132H inh – qHTS for Inhibitors of mutant isocitrate dehydrogenase 1 (IDH1): qHTS. Isocitrate dehydrogenase [NADP] cytoplasmic (Homo sapiens), O75874. IDH1-R132H enzyme, NADPH consumption, diaphorase/resazurin fluorescence. Potency, µM (series often up to 76.6 µM), actives largely listed as inhibitors. 390,000 compounds, 0.093% hits; further: nearly all actives have a fitted effect of over 65% in size
Target sequence (O75874 whole entry R132H, stated change not applied): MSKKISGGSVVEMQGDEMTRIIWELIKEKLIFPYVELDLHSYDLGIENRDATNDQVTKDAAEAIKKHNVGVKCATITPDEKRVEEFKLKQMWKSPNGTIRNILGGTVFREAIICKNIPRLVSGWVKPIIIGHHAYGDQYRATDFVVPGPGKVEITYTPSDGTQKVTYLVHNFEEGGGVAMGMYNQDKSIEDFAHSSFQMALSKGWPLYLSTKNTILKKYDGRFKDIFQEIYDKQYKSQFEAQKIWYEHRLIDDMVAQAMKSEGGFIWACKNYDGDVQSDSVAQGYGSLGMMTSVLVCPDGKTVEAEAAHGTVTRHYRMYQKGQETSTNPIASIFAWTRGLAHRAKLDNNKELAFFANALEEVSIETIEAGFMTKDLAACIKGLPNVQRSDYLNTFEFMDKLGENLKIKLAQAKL
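IDH1-R132H (0.5 ug/mL) preincubated 30 min with compound, then NADPH (0.016 mM) and alpha-KG (2 mM) added; 80 min at RT, pH 7.5. Remaining NADPH coupled via diaphorase/resazurin to fluorescence (540/590 nm); concentration-response curves normalized to no-enzyme control.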
Nrf2 ARE act – qHTS of Nrf2 Activators. Potency, µM (highest dose often 46.1 µM), hits mostly activators. 410,000 compounds, 0.31% hits. AREc32 ARE-luciferase reporter (MCF7-derived line), luminescence, 24 h; further: nearly all actives have a fitted effect of over 65% in size
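Nrf2 activation is followed as ARE-luciferase induction in the AREc32 line after one day of compound treatment; luminescence is read with Steady-Glo.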
A549 tox – Nrf2 qHTS screen for inhibitors: counterscreen for cytotoxicity; A549 ARE-Fluc cells, CellTiter-Fluor viability, 18-24 h; Potency, µM (series often up to 46 µM), usual class: inhibitors; 390,000 compounds, 0.16% hits; AID 504648, 2011
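A549 ARE_Fluc cells in 5% FBS OPTI-MEM were exposed to compounds in concentration-response for 18-24 h at 37 deg C. Viability was read by CellTiter-Fluor fluorescence (Ex 405/Em 525) after 30 min, before the luciferase read.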
Hits are given with their value; ! = not confirmed by another sample. Most compounds without a hit are left out; they make up all but 2.7% or so of the library. Unless noted, the call rests on the fitted dose curve; in most records, active means well fitted curve in the direction sought with a large enough effect; inconclusive means small, poorly fitted or top-dose-only effect, or another doubt; inactive means no such curve, though single readings can be large; an effect the other way counts as inactive or inconclusive.

How did COc1cc2c(cc1OC)-c1cc(NCc3ccccn3)nc(=O)n1CC2 do in these assays?
LDHA inh: inactive; 12-LOX inh: 7.9µM; Nrf2 inh: inactive; IDH1 R132H inh: inconclusive; Nrf2 ARE act: inactive; A549 tox: inactive

Results for CC(=O)N1CCN(c2nc(CC(C)C)c3c(c2C#N)CCC3)CC1 ?
LDHA inh: inactive; 12-LOX inh: inactive; Nrf2 inh: inactive; IDH1 R132H inh: inactive; Nrf2 ARE act: inactive; A549 tox: inactive

Results for O=c1c2ccc(Br)cc2nc2sc(Nc3ccc4c(c3)CCC4)nn12 ?
LDHA inh: inactive

Results for O=C(/C=C/c1ccco1)Oc1ccc(Sc2ccc(OC(=O)/C=C/c3ccco3)cc2)cc1 ?
LDHA inh: inactive; 12-LOX inh: 11µM

How did Cc1ccc(/C(O)=C2\C(=O)C(=O)N(CCCO)C2c2ccc(Br)cc2)cc1 (centres undefined) do in these assays?
LDHA inh: inactive; 12-LOX inh: inconclusive

What do the screens show for `Cc1ccc(S(=O)(=O)/C(=C/Cl)NC(=O)c2ccccc2)cc1`?
LDHA inh: inactive; 12-LOX inh: inactive; Nrf2 inh: 18.4µM; IDH1 R132H inh: inactive; Nrf2 ARE act: inconclusive; A549 tox: inactive

What do the screens show for `COc1ccc(C2=C(O)C(=O)N(CCc3ccccc3)C2c2ccc(C(=O)O)cc2)cc1` (centres undefined)?
LDHA inh: inactive; 12-LOX inh: 17.8µM

Results for N[n+]1cccc2ccccc21 ?
LDHA inh: inactive; 12-LOX inh: 18µM

What do the screens show for `COC(=O)C1=C(C)N(c2cccc(C)c2)C(=S)NC1c1ccc(C)s1` (centres undefined)?
LDHA inh: inactive; 12-LOX inh: 35µM

How did Cc1ccc(/C(O)=C2\C(=O)C(=O)N(c3nc4ccccc4s3)C2c2ccc(O)cc2)cc1 (centres undefined) do in these assays?
LDHA inh: inactive; 12-LOX inh: 18µM

Results for CCOc1ccc(N2CC(c3nc(-c4ccccn4)no3)CC2=O)cc1 (centres undefined) ?
LDHA inh: inactive; 12-LOX inh: inactive

Results for CC(=O)Nc1ccc(-c2csc(NC(C)(C)C)n2)cc1 ?
LDHA inh: inactive; 12-LOX inh: 10µM

Results for O=C1c2ccccc2C(=O)c2c(O)ccc(O)c21 ?
12-LOX inh: inactive

How did CCN(CC)c1ccc2nc3ccc(N)cc3[n+](-c3ccccc3)c2c1 do in these assays?
LDHA inh: inactive; Nrf2 inh: 14.6µM; IDH1 R132H inh: inactive; Nrf2 ARE act: inactive; A549 tox: 18.4µM

Results for Cc1cc(NC(=O)c2cc(-c3ccncc3)nc3ccccc23)nn1C ?
LDHA inh: inactive; 12-LOX inh: inactive

What do the screens show for `COc1ccc(OC)c(C2CCCCC2O)c1` (centres undefined)?
LDHA inh: inactive; 12-LOX inh: inactive

What do the screens show for `O=C(CSc1nc2ccccc2nc1N1CCCC1)Nc1ccc(Cl)cc1`?
LDHA inh: inactive; 12-LOX inh: inactive; Nrf2 inh: inactive; IDH1 R132H inh: inactive; Nrf2 ARE act: inactive; A549 tox: inactive

What do the screens show for `O=C(Nc1ccc2c(c1)CCC2)c1cc(-c2ccc(F)cc2)nc2ccc(Br)cc12`?
LDHA inh: inactive; 12-LOX inh: inactive

What do the screens show for `COc1ccccc1/C=N/OCc1ccc(C#N)cc1`?
LDHA inh: inactive; 12-LOX inh: inactive; Nrf2 inh: 18µM; IDH1 R132H inh: inactive; Nrf2 ARE act: inactive; A549 tox: inactive

How did Cn1nc(-c2ccncc2)nc2c(=O)n(C)c(=O)nc1-2 do in these assays?
LDHA inh: inactive; Nrf2 inh: 2.3µM; A549 tox: 2.9µM

How did CC1CN(C(=O)Nc2ccc(C(=O)NCCc3ccccc3Cl)cc2)c2ccccc2S1 (centres undefined) do in these assays?
LDHA inh: inactive; 12-LOX inh: inactive; Nrf2 inh: inactive; IDH1 R132H inh: inactive; Nrf2 ARE act: inactive; A549 tox: inactive

How did O=C(c1ccc(OCCN2CCCCC2)cc1)c1c(-c2ccc(O)cc2)sc2cc(O)ccc12 do in these assays?
LDHA inh: inactive; 12-LOX inh: 14µM!; Nrf2 inh: inconclusive; IDH1 R132H inh: inactive; Nrf2 ARE act: inactive; A549 tox: inconclusive

How did O=C(CCn1nc(-c2ccc(Cl)cc2)c2ccccc2c1=O)N1CCCCC1 do in these assays?
LDHA inh: inactive; 12-LOX inh: inconclusive

What do the screens show for `Cc1ccc(S(=O)(=O)NCCCNS(=O)(=O)c2ccccc2[N+](=O)[O-])cc1`?
LDHA inh: inactive; 12-LOX inh: inconclusive; Nrf2 inh: 18µM; IDH1 R132H inh: inactive; Nrf2 ARE act: inactive; A549 tox: inactive

What do the screens show for `O=c1cc(-c2ccncc2)oc2c1ccc1ccccc12`?
LDHA inh: inactive; 12-LOX inh: inactive; Nrf2 inh: 18.4µM; IDH1 R132H inh: inactive; Nrf2 ARE act: inactive; A549 tox: inactive

How did COC(=O)c1cccc(NC(=S)NCCC2=CCCCC2)c1 do in these assays?
LDHA inh: inactive; 12-LOX inh: inactive; Nrf2 inh: 23.1µM; IDH1 R132H inh: inactive; Nrf2 ARE act: inactive; A549 tox: inactive

What do the screens show for `CS(=O)(=O)CCN1CCN(c2ccccc2O)CC1`?
LDHA inh: inactive; 12-LOX inh: inconclusive

What do the screens show for `CC(C)=NNC(N)=S`?
LDHA inh: inactive; 12-LOX inh: inconclusive

How did CCNC(=O)NC(=O)C(C)N(C)Cc1ccc(F)cc1 (centres undefined) do in these assays?
LDHA inh: inactive; 12-LOX inh: inactive

Results for Nc1nc(-c2ccccn2)nc(N)c1Cc1ccc(Cl)cc1Cl ?
LDHA inh: inactive; 12-LOX inh: inactive; Nrf2 inh: 6.5µM; IDH1 R132H inh: inactive; Nrf2 ARE act: inactive; A549 tox: inconclusive

What do the screens show for `CCN(CC)C(=O)COc1ccc(-c2nnc(Nc3ccccc3)c3ccccc23)cc1`?
LDHA inh: inactive; 12-LOX inh: inactive
